Experimental data: PubChem BioAssay (NCATS)
Results filed as inconclusive are left out. The source made the active and inactive calls. Unless noted, the call rests on the fitted dose curve; in most records, active means well fitted curve in the direction sought with a large enough effect; inconclusive means small, poorly fitted or top-dose-only effect, or another doubt; inactive means no such curve, though single readings can be large; an effect the other way counts as inactive or inconclusive.

Tests used:
[1] = molecular target: Cytochrome P450 1A2 (Homo sapiens) (UniProt P05177); assay: p450-cyp1a2 (AID 410; calls by dose curve; further: potency means the concentration at half of the fitted maximal effect;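 on activity change, negative = inhibition: -100% = full effect of reference inhibitor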)
Chain of Cytochrome P450 1A2 (Homo sapiens) (P05177 whole entry, looked up): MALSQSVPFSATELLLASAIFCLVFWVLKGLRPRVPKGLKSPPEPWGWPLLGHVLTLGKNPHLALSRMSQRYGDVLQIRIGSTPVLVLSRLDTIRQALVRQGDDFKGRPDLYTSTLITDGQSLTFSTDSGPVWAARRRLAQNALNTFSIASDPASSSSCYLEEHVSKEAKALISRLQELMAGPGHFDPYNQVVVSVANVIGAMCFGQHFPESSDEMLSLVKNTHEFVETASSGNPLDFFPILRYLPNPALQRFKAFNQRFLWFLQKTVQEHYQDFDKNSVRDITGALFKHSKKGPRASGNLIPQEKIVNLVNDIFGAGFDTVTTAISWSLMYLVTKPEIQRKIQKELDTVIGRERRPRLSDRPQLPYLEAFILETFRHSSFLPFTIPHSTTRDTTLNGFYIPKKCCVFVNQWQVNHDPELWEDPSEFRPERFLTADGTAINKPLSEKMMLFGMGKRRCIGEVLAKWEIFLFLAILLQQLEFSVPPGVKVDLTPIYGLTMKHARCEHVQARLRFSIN
Summary of the method: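 Inhibition was calculated relative to 57 uM furafylline (full inhibition). The reaction used human CYP1A2 at 20nM with Luciferin-ME at its Km, 100uM, driven by an NADPH-regenerating system for 60 min at room temperature.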

[2] = NFAT Signaling Pathway (AID 444; active means well fitted curve in either direction with a large enough effect, not every such curve was filed as active;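 further: carbachol stimulus at about its EC50 of 1 µM final; on the % scale 0 is the no-effect control and ±100 the full control effect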); details: Jurkat NFAT-bla M1, carbachol, beta-lactamase ratio, 5 h; at 38 µM (top of the series)
Summary of the method: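 Read-out: CCF4 FRET ratio (460 nm/530 nm) after 1 h RT dye loading, used for %activity and AC50 from titration series. Cells: Jurkat NFAT-β-lactamase/M1 line, treated with compound plus 1 uM carbachol for 5 h, 37 °C.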

[3] = Stat Signaling Pathway (AID 446; active means well fitted curve in either direction with a large enough effect, not every such curve was filed as active;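 further: ME-180 cervical cancer cells given 40 pM IL-6 alongside compound; SIE-controlled beta-lactamase reporter measured as 460/530 nm FRET emission ratio; on the % scale 0 is the no-effect control and ±100 the full control effect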); details: ME-180 SIE beta-lactamase reporter, IL-6 stimulated, 5 h; at 38 µM (top of the series)
Summary of the method: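 ME-180 cells carrying a SIE-driven beta-lactamase reporter are stimulated with 40 pM IL-6 for 5 h at 37C in the presence of compound. The 460/530 nm FRET substrate ratio is read after 2.5 h at RT. Data are normalised to 300 pM IL-6 and to 125 nM JAK inhibitor controls.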

[4] = molecular target: Glucocorticoid receptor (Homo sapiens) (UniProt P04150); assay: GR-GFP Redistribution (AID 450;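 active means compounds whose dose series gives a full or clear partial fitted curve of increased nuclear translocation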; further: potency means the concentration at half of the fitted maximal effect); details: U2OS GR-GFP nuclear translocation, laser cytometry, 2 h
Chain of Glucocorticoid receptor (Homo sapiens) (P04150 whole entry, looked up, the tested form may be a part): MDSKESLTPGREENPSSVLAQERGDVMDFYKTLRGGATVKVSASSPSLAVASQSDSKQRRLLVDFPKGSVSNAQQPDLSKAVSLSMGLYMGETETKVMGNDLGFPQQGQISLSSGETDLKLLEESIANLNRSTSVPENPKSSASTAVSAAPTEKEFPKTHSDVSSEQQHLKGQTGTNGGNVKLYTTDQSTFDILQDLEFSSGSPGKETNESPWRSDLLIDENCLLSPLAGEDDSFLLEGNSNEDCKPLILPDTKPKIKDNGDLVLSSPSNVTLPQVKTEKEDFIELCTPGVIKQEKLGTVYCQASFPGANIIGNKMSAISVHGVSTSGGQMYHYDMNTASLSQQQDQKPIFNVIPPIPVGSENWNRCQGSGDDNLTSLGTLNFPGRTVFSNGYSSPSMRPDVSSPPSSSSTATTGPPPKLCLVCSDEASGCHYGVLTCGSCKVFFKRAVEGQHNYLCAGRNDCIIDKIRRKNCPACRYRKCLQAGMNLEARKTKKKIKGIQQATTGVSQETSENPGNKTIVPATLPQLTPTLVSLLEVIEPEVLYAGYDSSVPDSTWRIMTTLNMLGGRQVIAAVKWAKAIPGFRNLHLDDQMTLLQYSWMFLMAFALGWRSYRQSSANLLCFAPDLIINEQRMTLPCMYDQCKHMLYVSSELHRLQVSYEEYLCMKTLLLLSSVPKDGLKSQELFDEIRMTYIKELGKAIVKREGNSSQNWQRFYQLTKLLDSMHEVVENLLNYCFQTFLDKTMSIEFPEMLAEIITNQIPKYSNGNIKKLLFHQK

[5] = molecular target: Glucocorticoid receptor (Homo sapiens) (UniProt P04150); assay: GR-EFC Redistribution (AID 451; calls by dose curve; further: potency means the concentration at half of the fitted maximal effect); details: CHO-K1 GR-EFC translocation, beta-gal luminescence, 2 h
Summary of the method: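 Translocation of GR-ED fusion to nuclear EA restores b-gal, read by luminescence after 1 h room-temperature detection. Engineered CHO-K1 biosensor cells, 1,000/well, exposed 2 h at 37 C to titrations up to 46 uM final.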

[6] = molecular target: Guanine nucleotide-binding protein G(i) subunit alpha-1 (Homo sapiens) (UniProt P63096); assay: qHTS Assay for Inhibitors of RGS12 GoLoco Motif Activity (Green Fluorophore) (AID 879);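 further: 0% = labeled peptide with Gαi1 and full inhibition = labeled peptide alone without protein; negative values mean loss of peptide binding seen as reduced polarization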
Chain of Guanine nucleotide-binding protein G(i) subunit alpha-1 (Homo sapiens) (P63096 whole entry, looked up): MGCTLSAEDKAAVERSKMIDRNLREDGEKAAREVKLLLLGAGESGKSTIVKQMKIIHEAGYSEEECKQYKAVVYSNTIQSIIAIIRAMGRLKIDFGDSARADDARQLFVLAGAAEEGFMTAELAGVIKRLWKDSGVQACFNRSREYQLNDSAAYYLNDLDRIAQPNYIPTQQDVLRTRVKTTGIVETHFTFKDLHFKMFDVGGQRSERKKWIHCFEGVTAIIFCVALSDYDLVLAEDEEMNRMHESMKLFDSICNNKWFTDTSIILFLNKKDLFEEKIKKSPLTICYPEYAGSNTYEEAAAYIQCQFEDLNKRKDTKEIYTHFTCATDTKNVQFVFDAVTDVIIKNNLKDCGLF
Summary of the method: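 Fluorescence polarization assay: 50 nM Gαi1 with 10 nM FITC-labeled RGS12 GoLoco peptide in 10 mM Tris pH 7.5, 150 mM NaCl, 0.1 mM GDP, 0.05% NP40, 10 min at room temperature with compound.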

[7] = molecular target: Cytochrome P450 3A4 (Homo sapiens) (UniProt P08684); assay: qHTS Assay for Activators of Cytochrome P450 3A4 (AID 885); further: nearly all actives have a fitted effect of over 65% in size
Chain of Cytochrome P450 3A4 (Homo sapiens) (P08684 whole entry, looked up): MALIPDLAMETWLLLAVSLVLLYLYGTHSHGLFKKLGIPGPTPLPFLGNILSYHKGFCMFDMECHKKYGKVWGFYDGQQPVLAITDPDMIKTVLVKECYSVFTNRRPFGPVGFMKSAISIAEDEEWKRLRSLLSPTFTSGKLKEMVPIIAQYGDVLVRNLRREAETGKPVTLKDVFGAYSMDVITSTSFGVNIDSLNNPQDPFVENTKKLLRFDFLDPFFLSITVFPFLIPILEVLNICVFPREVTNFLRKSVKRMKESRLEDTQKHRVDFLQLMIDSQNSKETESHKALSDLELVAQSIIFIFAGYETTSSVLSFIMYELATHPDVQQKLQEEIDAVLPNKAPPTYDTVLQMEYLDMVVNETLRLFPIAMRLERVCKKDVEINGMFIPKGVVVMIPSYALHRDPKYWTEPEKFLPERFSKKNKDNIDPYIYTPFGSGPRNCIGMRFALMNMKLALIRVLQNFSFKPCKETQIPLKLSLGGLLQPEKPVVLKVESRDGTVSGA
Summary of the method: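 Human CYP3A4 (20 nM) with Luciferin-PPXE at 25 uM (its KM) in 200 mM KPO4; 10 min compound preincubation, then NADPH regeneration and 60 min reaction at RT. Luciferin read by luminescence; normalized to 57 uM ketoconazole full inhibition.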

[8] = qHTS Assay for Identification of Small Molecule Agonists for Thrombopoietin (TPO) Signaling Pathway (AID 917); further: on the % scale 0 is the no-effect control and ±100 the full control effect
Summary of the method: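 Activators of TPO signaling were sought in murine Ba/F3 cells transfected with the human receptor, using a luciferase gene driven by the Glycoprotein IIb promoter; 24-hr compound exposure at 37 C alongside 26 pM TPO, in IL-3-free medium.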

[9] = molecular target: Pyruvate kinase (Leishmania mexicana) (UniProt Q27686); assay: qHTS Validation Assay for Inhibitors of Leishmania Mexicana Pyruvate Kinase (AID 945);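 further: 0% = DMSO only neutral control wells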
Summary of the method: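 Mutant LmPYK (E451W), 0.2 nM, plus 0.5 mM PEP and 0.1 mM ADP in 50 mM imidazole pH 7.2 containing 0.01% Tween 20 and 0.05% BSA. Incubated 1 h at room temperature; luminescence via PKLight, normalized to DMSO.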

[10] = molecular target: Pyruvate kinase PKM (Homo sapiens) (UniProt P14618); assay: qHTS Assay for Activators of Human Muscle Pyruvate Kinase (AID 954; active means well fitted curve in the direction sought with a large enough effect, not every such curve was filed as active;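 further: 0% = uninhibited enzyme and -100% = no enzyme or full thiadiazolimine inhibition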)
Chain of Pyruvate kinase PKM (Homo sapiens) (P14618 whole entry, looked up): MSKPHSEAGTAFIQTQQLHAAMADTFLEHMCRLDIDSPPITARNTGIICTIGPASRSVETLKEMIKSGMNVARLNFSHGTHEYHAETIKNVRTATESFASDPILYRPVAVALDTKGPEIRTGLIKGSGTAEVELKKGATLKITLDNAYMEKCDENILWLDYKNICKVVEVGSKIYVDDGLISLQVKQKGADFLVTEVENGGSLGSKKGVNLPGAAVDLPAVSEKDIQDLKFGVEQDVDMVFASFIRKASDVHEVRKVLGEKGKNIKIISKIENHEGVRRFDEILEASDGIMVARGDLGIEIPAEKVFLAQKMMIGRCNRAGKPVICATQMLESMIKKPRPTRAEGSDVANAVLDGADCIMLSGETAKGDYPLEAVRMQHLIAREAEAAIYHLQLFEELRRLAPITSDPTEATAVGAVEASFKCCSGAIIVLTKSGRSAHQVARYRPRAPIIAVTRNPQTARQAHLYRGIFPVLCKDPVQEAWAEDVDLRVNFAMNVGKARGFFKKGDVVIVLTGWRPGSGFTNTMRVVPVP
Summary of the method: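 Purified human PKM2 (0.1 nM) with 0.5 mM PEP (Km) and 0.1 mM ADP in 50 mM imidazole pH 7.2, KCl, MgCl2, 1 h at room temperature; ATP formed read by coupled luciferase luminescence. Normalized to no-enzyme/110 uM thiadiazolimine inhibition; 0.3 nM enzyme column for activation.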

[11] = molecular target: Alpha-galactosidase A (Homo sapiens) (UniProt P06280); assay: Counterscreen for Glucocerebrosidase Inhibitors: qHTS Assay for Human alpha-Galactosidase at pH 4.5 (AID 992); further: 0% is about no effect
Chain of Alpha-galactosidase A (Homo sapiens) (P06280 whole entry, looked up): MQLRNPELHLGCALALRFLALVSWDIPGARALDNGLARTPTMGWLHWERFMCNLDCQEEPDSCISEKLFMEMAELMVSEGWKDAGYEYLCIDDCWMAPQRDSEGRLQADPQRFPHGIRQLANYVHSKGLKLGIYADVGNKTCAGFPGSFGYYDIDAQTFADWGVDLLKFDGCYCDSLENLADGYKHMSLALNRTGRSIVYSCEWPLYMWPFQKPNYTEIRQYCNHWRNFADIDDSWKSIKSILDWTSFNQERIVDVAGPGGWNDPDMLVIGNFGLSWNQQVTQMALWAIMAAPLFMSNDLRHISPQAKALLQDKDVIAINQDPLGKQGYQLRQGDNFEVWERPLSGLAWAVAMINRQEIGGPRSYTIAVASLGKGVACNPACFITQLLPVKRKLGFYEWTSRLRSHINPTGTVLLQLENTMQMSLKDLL
Summary of the method: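 Human enzyme (2 nM) with 80 uM 4-methylumbelliferyl alpha-D-galactopyranoside in 50 mM citric acid, 0.005% Tween-20, pH 4.5, 20 min at room temperature. Compounds 0.7 nM–77 uM; fluorescence Ex 365/Em 440 after pH 10 stop; AC50 from Hill fits.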

[12] = molecular target: alpha-glucosidase (Oryza sativa, rice) (UniProt Q653V4); assay: Counterscreen for Glucocerebrosidase Inhibitors: qHTS Assay for Rice alpha-Glucosidase at pH 5.0 (AID 997);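 further: 0% = full activity with enzyme and -100% = basal without enzyme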
Summary of the method: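 Rice alpha-glucosidase (4 nM final) with 400 uM 4-methylumbelliferyl-alpha-D-glucopyranoside in citrate buffer pH 5.0, 20 min at room temperature, stopped at pH 10; fluorescence 365/440 nm, compounds 0.7 nM–77 uM, AC50 from Hill fits.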

[13] = qHTS Assay for Lipid Storage Modulators (AID 1519; calls by dose curve); details: Drosophila S3 cells, BODIPY lipid droplet/cell ratio, laser cytometry, cells loaded with oleic acid; for activity change, negative = inhibition: at 57.5 µM (top of the series)
Summary of the method: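 Cells seeded at 5,000 per well were treated with compounds over a concentration series and loaded with oleic acid (400 uM, as added). Lipid droplet fluorescence (488 nm excitation, 500-530 nm channel) was read by laser-scanning cytometry and normalized to 20 uM Triacsin C.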

[14] = tested on: Zika virus NS2B-NS3 protease; assay: Primary screen GU AMC qHTS for Zika virus inhibitors (AID 1347154);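 further: 0% = no-inhibitor control and -100% = no-enzyme control; nearly all actives have a fitted effect of over 70% in size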
Summary of the method: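 Fluorogenic AMC-substrate cleavage by noncovalent NS2B-NS3 protease complex (25 nM, pH 8.0 Tris buffer with Tween 20) followed for 15 minutes at room temperature (~20% conversion). Percent inhibition from ex340/em450 signal change, fitted by 4-parameter Hill equation.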

[15] = Primary qHTS for small molecule stabilizers of the endoplasmic reticulum resident proteome: Secreted ER Calcium Modulated Protein (SERCaMP) assay (AID 1508630); further: on the % scale 0 is the no-effect control and ±100 the full control effect
Summary of the method: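 GLuc-SERCaMP-expressing SH-SY5Y cells, pretreated 16 h with compound, are challenged with thapsigargin to empty ER calcium stores; after 4 h, coelenterazine is added directly to the medium and luminescence is imaged.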

[16] = molecular target: Mitogen-activated protein kinase 10 (Mus musculus) (UniProt Q61831); assay: JNK3 AlphaScreen Assay (AID 530; active means well fitted curve in either direction with a large enough effect, not every such curve was filed as active)
Summary of the method: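 Room-temperature AlphaScreen kinase assay; pre-activated HepG2 lysate as JNK3 source, biotin-GST-cJun(1-79) substrate, 10 uM ATP, compound 15 min preincubation.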

[17] = molecular target: Ubiquitin carboxyl-terminal hydrolase 1 (Homo sapiens) (UniProt O94782); assay: Inhibitors of USP1/UAF1: Pilot qHTS (AID 504865);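 further: rhodamine fluorescence freed from ubiquitin-rhodamine substrate followed over time; top concentration of the series differs between compounds; on the % scale 0 is the no-effect control and ±100 the full control effect; nearly all actives have a fitted effect of over 35% in size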
Chain of Ubiquitin carboxyl-terminal hydrolase 1 (Homo sapiens) (O94782 whole entry, looked up): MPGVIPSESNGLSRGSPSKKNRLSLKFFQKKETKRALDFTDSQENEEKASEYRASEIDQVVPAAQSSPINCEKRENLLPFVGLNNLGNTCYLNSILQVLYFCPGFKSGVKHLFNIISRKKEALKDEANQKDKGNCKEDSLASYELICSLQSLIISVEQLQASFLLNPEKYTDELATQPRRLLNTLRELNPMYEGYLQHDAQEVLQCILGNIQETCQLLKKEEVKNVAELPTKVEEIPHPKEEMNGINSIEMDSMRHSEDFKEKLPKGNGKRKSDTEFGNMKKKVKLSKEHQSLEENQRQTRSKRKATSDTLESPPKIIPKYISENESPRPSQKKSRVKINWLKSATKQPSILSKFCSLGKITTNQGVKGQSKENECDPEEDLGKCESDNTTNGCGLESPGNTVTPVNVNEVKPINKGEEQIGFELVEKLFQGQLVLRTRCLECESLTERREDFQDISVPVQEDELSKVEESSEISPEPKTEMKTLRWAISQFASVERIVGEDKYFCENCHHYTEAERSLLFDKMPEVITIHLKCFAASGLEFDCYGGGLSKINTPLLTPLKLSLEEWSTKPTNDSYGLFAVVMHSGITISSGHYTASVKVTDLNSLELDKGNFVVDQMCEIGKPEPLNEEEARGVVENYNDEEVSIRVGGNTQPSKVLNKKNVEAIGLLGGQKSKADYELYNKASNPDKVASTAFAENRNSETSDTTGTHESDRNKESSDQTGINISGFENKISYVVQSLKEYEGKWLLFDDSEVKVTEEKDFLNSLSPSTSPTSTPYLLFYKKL
Summary of the method: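 1nM USP1/UAF1 + cpd, 15 min RT; start w/ Ub-Rho 150nM final; kinetic FL 480/540 nm, 6 reads q60 s. Buffer 50mM HEPES pH 7.8, 0.5mM EDTA, 1mM TCEP, 0.01% Tween-20, 0.1 mg/ml BSA.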

[18] = molecular target: DNA dC->dU-editing enzyme APOBEC-3G (Homo sapiens) (UniProt Q9HC16); assay: qHTS for inhibitors of Vif-A3G interactions: Validation (AID 588379); further: 0% is about no effect
Chain of DNA dC->dU-editing enzyme APOBEC-3G (Homo sapiens) (Q9HC16 whole entry, looked up): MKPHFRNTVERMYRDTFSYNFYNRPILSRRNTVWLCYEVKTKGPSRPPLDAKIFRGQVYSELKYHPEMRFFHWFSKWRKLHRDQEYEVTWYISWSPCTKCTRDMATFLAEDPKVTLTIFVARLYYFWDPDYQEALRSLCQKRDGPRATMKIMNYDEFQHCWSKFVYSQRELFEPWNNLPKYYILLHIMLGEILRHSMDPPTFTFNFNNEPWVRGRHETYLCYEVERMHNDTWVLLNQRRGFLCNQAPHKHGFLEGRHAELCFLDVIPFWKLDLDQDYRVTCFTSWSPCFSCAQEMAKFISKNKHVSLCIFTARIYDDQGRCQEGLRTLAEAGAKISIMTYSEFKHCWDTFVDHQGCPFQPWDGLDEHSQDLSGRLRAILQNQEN
Summary of the method: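 HeLa cells stably expressing Vif and A3G-eYFP, 700 cells/well, incubated overnight at 37 deg C, then exposed to compound overnight at 37 deg C. Inhibition of Vif-mediated degradation read as increased yellow fluorescence (Ex 488/Em 500-530) by laser-scanning cytometry.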

[19] = molecular target: 3',5'-cyclic-AMP phosphodiesterase 4B (Homo sapiens) (UniProt Q07343); assay: qHTS Assay for Inhibitors of PDE-IV (AID 607; active means well fitted activation curve with a large enough effect in the main read-out, with a control signal flat, not every such curve was filed as active; further: % of control where 0% means no effect)
Chain of 3',5'-cyclic-AMP phosphodiesterase 4B (Homo sapiens) (Q07343 whole entry, looked up): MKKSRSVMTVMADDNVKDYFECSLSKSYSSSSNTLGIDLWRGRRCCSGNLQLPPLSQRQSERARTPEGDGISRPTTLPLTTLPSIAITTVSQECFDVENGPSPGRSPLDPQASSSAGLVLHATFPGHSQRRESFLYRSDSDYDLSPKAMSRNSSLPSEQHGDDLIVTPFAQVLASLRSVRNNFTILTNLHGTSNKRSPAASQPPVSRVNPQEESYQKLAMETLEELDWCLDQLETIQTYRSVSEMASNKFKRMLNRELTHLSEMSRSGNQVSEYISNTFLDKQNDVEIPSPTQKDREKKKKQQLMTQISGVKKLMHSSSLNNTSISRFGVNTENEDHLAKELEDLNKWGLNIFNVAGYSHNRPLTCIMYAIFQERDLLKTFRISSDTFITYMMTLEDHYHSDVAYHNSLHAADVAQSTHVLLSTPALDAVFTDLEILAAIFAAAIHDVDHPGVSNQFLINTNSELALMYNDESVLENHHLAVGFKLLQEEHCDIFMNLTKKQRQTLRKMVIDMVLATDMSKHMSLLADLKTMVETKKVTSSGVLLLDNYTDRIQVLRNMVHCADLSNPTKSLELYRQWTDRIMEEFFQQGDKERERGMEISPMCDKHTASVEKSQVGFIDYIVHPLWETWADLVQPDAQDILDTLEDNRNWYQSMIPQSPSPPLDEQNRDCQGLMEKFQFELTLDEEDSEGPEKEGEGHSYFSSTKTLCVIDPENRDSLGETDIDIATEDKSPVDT
Summary of the method: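 HEK293 ACTOne cells with CNG channel (1000/well), endogenous PDE4; membrane potential dye, compounds up to 22.9 uM final. Fluorescence Ex 535/Em 590; RO 20-1724 (100 uM final) as reference.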

[20] = measured here: cell count channel max response
[21] = measured here: lipid channel max response

COc1ccccc1NC(=O)Nc1nc(-c2cccnc2)nc2ccccc12
active: Potency [1] 2.51 µM
-29%: max response [13, 21]
-30.6%: max response [13, 20]
inactive: activity change, negative = inhibition [2] 4.7% | activity, negative = inhibition [3] 4.21% | Potency [4] > 46 µM | Potency [5] > 46 µM | outcome [6] | Potency [7] | Potency [8] | Potency [9] | outcome [10] | outcome [11] | outcome [12] | activity change, negative = inhibition [13] -0.716% | Potency [14] | Potency [15]

CC[C@](N)(CCC(=O)O)C(=O)O
active: Potency [1] 20 µM
20.6%: max response [13, 20]
inactive: Potency [4] > 46 µM | Potency [5] > 46 µM | Potency [16] | activity change, negative = inhibition [13] -0.484% | Potency [17] | Potency [18] | Potency [14] | Potency [15]
15.7%: max response [13, 21]

CCC(=O)O[C@H](CC(=O)O)C[N+](C)(C)C
-8.23%: max response [13, 20]
inactive: Potency [1] | Potency [4] > 46 µM | Potency [5] > 46 µM | Potency [16] | activity change, negative = inhibition [13] 3.1% | Potency [17] | Potency [18] | Potency [14] | Potency [15]
-5.22%: max response [13, 21]

N[C@@]1(C(=O)O)CN[C@H](C(=O)O)C1
active: Potency [1] 31.6 µM
-1.87%: max response [13, 21]
inactive: Potency [4] > 46 µM | Potency [5] > 46 µM | Potency [16] | Potency [19] | activity change, negative = inhibition [13] -1.74% | Potency [17] | Potency [18] | Potency [14] | Potency [15]
0.388%: max response [13, 20]
